Rows were chosen to be rich in hits. Some 13% of all compounds tested hit in one or more screens of this group.
USP17 block: inhibitors of human USP17 deubiquitinase | 47,000 compounds, 6.5% hits | purified USP17, Ub-rhodamine cleavage fluorescence, 3 h | inhibition, % at 50 µM | Ubiquitin carboxyl-terminal hydrolase 17-like protein 5 (Homo sapiens), A8MUK1
USP8 inh: inhibitors of human USP8 deubiquitinase; Ubiquitin carboxyl-terminal hydrolase 8 (Homo sapiens), P40818; purified USP8, Ub-rhodamine cleavage fluorescence, 30 min; inhibition, % at 20 µM; 47,000 compounds, 4.2% hits; AID 1645853, 2021
USP30 block: inhibitors of human USP30 deubiquitinase; purified USP30, Ub-rhodamine cleavage fluorescence; inhibition, % at 25 µM; 47,000 compounds, 5.3% hits
Target sequence (Q70CQ3 whole entry, looked up): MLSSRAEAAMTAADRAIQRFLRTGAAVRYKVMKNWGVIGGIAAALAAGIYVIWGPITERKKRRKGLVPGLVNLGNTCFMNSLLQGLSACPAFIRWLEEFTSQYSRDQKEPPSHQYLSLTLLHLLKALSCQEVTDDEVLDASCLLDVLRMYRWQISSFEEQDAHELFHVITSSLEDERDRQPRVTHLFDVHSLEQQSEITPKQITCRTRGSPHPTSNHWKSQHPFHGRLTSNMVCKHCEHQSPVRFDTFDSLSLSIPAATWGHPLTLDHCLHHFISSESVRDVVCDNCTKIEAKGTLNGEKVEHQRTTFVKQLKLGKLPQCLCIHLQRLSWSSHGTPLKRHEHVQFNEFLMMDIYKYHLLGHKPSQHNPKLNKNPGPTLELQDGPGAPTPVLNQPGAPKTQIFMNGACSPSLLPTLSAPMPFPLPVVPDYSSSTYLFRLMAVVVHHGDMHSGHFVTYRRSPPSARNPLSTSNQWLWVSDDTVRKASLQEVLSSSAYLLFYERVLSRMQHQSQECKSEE
USP10 block: inhibitors of human USP10 deubiquitinase; Ubiquitin carboxyl-terminal hydrolase 10 (Homo sapiens), Q14694; purified USP10, Ub-rhodamine fluorescence, 60 min; inhibition, % at 20 µM; 47,000 compounds, 1.1% hits
USP28 inh: inhibitors of human USP28 deubiquitinase; inhibition, % at 25 µM; Ubiquitin carboxyl-terminal hydrolase 28 (Homo sapiens), Q96RU2; 47,000 compounds, 3% hits; purified USP28, Ub-rhodamine cleavage fluorescence, 30 min
A number is an active result; i = inactive; nt = no result shown. No stated cut-off is given here; in the data, active means inhibition above about 30%; inactive means the rest.

SMILES	USP17 block	USP8 inh	USP30 block	USP10 block	USP28 inh
CCn1cc(S(=O)(=O)N2CCc3nc(-c4ccc(Cl)cc4)ncc3C2)cn1	i	i	i	i	i
COc1ccccc1CNC(=O)Cn1c(C)nc2onc(C)c2c1=O	i	i	35	i	i
Cc1cccc(S(=O)(=O)N2CCc3nc4ccccc4n3CC2)c1	84	i	i	i	i
Cc1nc2c(c(=O)[nH]1)CC[C@@H]1CN(Cc3ccnc(N4CCCC4)n3)C[C@H]21	i	i	i	i	i
COc1cc(C(=O)Nc2ccc3c(c2)OCCO3)ccc1OCC(=O)Nc1ccc(F)cc1	35.6	i	i	i	i
COc1ccc(N(C)S(=O)(=O)c2cccc(C(=O)OC(C)C(=O)Nc3cccc(C(C)=O)c3)c2)cc1 (stereo unspecified)	i	i	i	i	i
O=C(Nc1ccc(Cl)cc1)Nc1cccn2ncnc12	i	i	52	i	39
O=S(=O)(Nc1nc2ccccc2nc1NCc1ccc2c(c1)OCO2)c1ccc(F)cc1	i	i	i	i	i
Cc1cn2nnc(C(=O)Nc3ccc(Cl)c(Cl)c3)c2c(=O)[nH]1	i	97	i	i	i
CS(=O)(=O)N1CCC(Cc2cncc(-c3ccn[nH]3)n2)CC1	i	i	i	i	i
CCn1ncc(Cn2cc(Cl)c(N)n2)c1C	i	i	i	i	i
CC[C@@H]1CCC[C@H](C)CC[C@@H](O[C@@H]2O[C@@H](C)[C@@H](O)[C@@H](N)[C@H]2O)[C@H](CC)CCCNC1=O	83	i	95	i	83
O=C(c1cc2c(s1)CN(C1CC1)C2)N1CCN(c2ccccn2)CC1	40	i	i	i	i
Cc1ccc(N(C)S(=O)(=O)c2cccc(C(=O)OCC(=O)c3ccc(-c4ccccc4)cc3)c2)cc1	i	i	i	i	i
CCC(=O)Oc1cn(-c2ccc(C(C)C)cc2)c2nc(CC)n3c4ccccc4nc3c12	i	47	i	i	i
Cc1noc2nc(C)n(CC(=O)NCc3ccccc3Cl)c(=O)c12	i	i	i	i	i
Cc1ccc(N2CCN(C3=NC(C(=O)Nc4ccccc4)CC(=O)N3)CC2)cc1 (stereo unspecified)	i	39	i	i	i
COc1ccc2c(CNCCCc3ccccc3)c(C(=O)O)n(C)c2c1	i	i	i	i	i
COc1c(O)cc2cc(C)oc(=O)c2c1O	i	i	36	i	i
COc1ccc(NC(=O)c2oc(=O)c3ccccc3c2-c2ccccc2)cc1	i	i	i	i	i
O=C(Cn1c(=O)n(Cc2ccc(F)cc2)c(=O)c2ncccc21)NCc1ccc(F)cc1	nt	44	i	i	i
CCC(C)NC(=O)Cn1c(=O)[nH]c2c(-c3ccccc3)c[nH]c2c1=O (stereo unspecified)	38	i	nt	i	nt
COc1ccc(-c2nnc(N3CCC(C(=O)NC4CCCC4)CC3)o2)cc1	74.7	i	80.0	i	i
O=C(NCCc1c[nH]c2ccccc12)C(=O)Nc1ccccc1C(=O)N1CCCC1	i	i	i	i	i
O=c1oc2ccccc2c2nn(-c3ccccn3)cc12	51	i	i	i	i
SMILES	USP17 block	USP8 inh	USP30 block	USP10 block	USP28 inh
O=C(NC1CCCCC1)C1CCN(c2ccc(N3CCCCC3)nn2)CC1	i	i	i	i	i
Cc1cc(C)c(-c2nc(NC(=O)c3cnccn3)sc2C)cc1C	i	i	i	i	i
COCCCNC(=O)c1ccc(Cn2c(=O)c3ccccc3n(CC(=O)NCc3ccco3)c2=O)cc1	i	i	i	i	i
COc1cccc2[nH]c(C(=O)Nc3ccc4c(c3)OCCO4)cc12	i	i	i	i	i
COc1ccccc1NC(=O)C1=C(C)Nc2nc(SCc3ccccc3F)nn2C1c1ccccn1 (stereo unspecified)	i	i	i	i	i
N#Cc1ccc(NC(=O)Nc2cccn(Cc3ccc(F)cc3)c2=O)cc1	93	95	i	37	84
Cc1nn(-c2ccc(F)cc2)c(C)c1S(=O)(=O)N1CCN(c2ccccn2)CC1	i	i	38	i	i
CC1=C(C(=O)Nc2ccc(Cl)cc2)C(c2cccnc2)n2ncnc2N1 (stereo unspecified)	i	i	i	i	i
Cc1nn(-c2cc(N3CCOCC3)ncn2)c(C)c1CCC(=O)Nc1ccc(C(C)C)cc1	65	i	i	i	i
O=C(NCCc1ccccc1)c1cnn(-c2ccc([N+](=O)[O-])cc2)c1C1CCNCC1	i	i	i	i	i
Cc1ccc(C)c(CN2CCC(CNC(=O)CCc3nnc4ccc(N5CCCCC5)nn34)CC2)c1	i	i	i	i	33
COc1cc(C(=O)NC(C)c2ccc3c(c2)OCCO3)cc(OC)c1OC (stereo unspecified)	i	i	i	i	i
O=C(Cn1c(=O)n(Cc2ccc3c(c2)OCO3)c(=O)c2ccccc21)c1ccccc1	i	36	36	i	i
CC(C)(C)C(=O)N1CCC2(C1)Nc1cccnc1NC2=NCc1ccccc1 (stereo unspecified)	i	i	i	i	i
O=C(Oc1coc(CSc2ncccn2)cc1=O)c1ccccc1Br	i	36	i	i	i
CCC(C)Nc1ncnc2c1sc1nc(N3CCOCC3)c3c(c12)CC(C)(C)OC3 (stereo unspecified)	nt	i	i	i	i
COc1ccc(CCNC(=O)c2cnn(-c3ccc(F)cc3)c2C2CCNCC2)c(OC)c1	i	i	i	i	i
COc1ccccc1N=C1N=C(Nc2ccccc2OC)c2ccccc21	i	i	i	i	i
O=C(Nc1ccc2c(c1)CCC2)c1cc2ccccc2s1	i	i	i	i	33.2
N#Cc1ccccc1Cn1c(=O)n(CCCCC(=O)NCc2ccco2)c(=O)c2ccccc21	51	i	i	i	i
CCCc1noc(-c2cc(-c3ccc(Cl)cc3)nc3ccccc23)n1	i	i	i	i	i
Cn1ncc2c(C(=O)Nc3ccccn3)cc(C3CC3)nc21	i	i	nt	i	nt
Cc1ccccc1CNC(=O)N1CCC2(CC1)NC(=O)[C@H]1CN(CC(C)C)C[C@H]12	i	i	i	i	i
Cc1ccc(N2CC(C(=O)N3CCC(C(=O)Nc4ccccc4F)CC3)CC2=O)cc1 (stereo unspecified)	i	i	i	i	i
CC1OC2CC(O)C1(O)C1=C2C(O)=C(C(N)=O)C(=N)C1=O (stereo unspecified)	62	39	i	36	60
CC(C)c1ccc(NC(=O)c2cc(-c3cccnc3)n[nH]2)cc1	i	97	46	i	37
CC(=O)N1CCc2cc(S(=O)(=O)NCC3COc4ccccc4O3)ccc21 (stereo unspecified)	38	i	i	i	i

High-throughput results: PubChem, Buhrlage Lab, Dana-Farber Cancer Institute and Novartis Institutes for BioMedical Research (Cambridge, Mass)
